CHX counter: counter-screen for Shiga toxin inhibitors: cycloheximide protein synthesis inhibition; AID 2314; cell reporter, cycloheximide protein synthesis inhibition counterscreen; max response, %; actives 12% (n = 300,000); in the data active = max response mostly above about 13%, no sharp cut-off; inactive = mostly below about 14%; note: read at 38.3 µM for the half of the compounds with a filed dose; 0% is about no effect
NS1 function inh: blocks influenza NS1 protein function; actives 0.4% (n = 270,000); AID 2326; Potency, µM (titrated, usually from 46.1 µM), for inactives: at the highest dose activity, positive = more growth; note: potency is the fitted concentration of half-maximal effect; actives are rising curves; nearly all actives have a fitted effect of over 50% in size
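Compounds were scored for reversing the slow growth caused by influenza A NS1 in S. cerevisiae, measured by optical density at 600 nm. Assay medium contained 2% galactose at pH 6.0; NS1-free yeast of the same strain were the positive control.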
SARS PLP yeast: inhibitors of SARS-CoV papain-like protease in yeast | S. cerevisiae expressing SARS-CoV PLpro, growth rescue | Potency, µM (top dose mostly 32.9 µM), inactives show top-dose activity, positive = growth rescue, usual class: activators | actives 0.19% (n = 330,000); note: potency is the fitted concentration of half-maximal effect; 0% is about no effect; nearly all actives have a fitted effect of over 55% in size
Shiga toxin inh: blocks Shiga toxin action in Vero cells; Vero cells, Shiga toxin protein synthesis inhibition reporter; inhibition, % at 38.7 µM; actives 9.2% (n = 290,000); in the data active = inhibition mostly above about 28%, no sharp cut-off; inactive = mostly below about 43%; note: 0% is about no effect
Starred values were filed as active, the others as inactive; ? = inconclusive; / = not tested or not shown. Most compounds without a hit are left out; they make up all but 12% or so of the library. Unless noted, calls come from the whole dose curve.

SMILES	CHX counter	NS1 function inh	SARS PLP yeast	Shiga toxin inh
Cc1cc(Cl)c2oc(C(=O)N(C)Cc3ccon3)c(C)c2c1	48*	-34%	-27%	95*
C/C=C/c1ccc(OCCOCCOc2cccc3cccnc23)c(OC)c1	-3	-22%	?	-8
Cc1cc(C)nc(SCC(=O)c2ccc(O)c(O)c2)n1	11	?	0%	11
COc1ccc(C2CC(c3cccs3)=NN2S(C)(=O)=O)cc1 (centres undefined)	32*	7%	0%	121*
CCC1CCCCN1CCCNC(=O)Cn1ncn2nc(-c3ccc(OC)cc3)cc2c1=O (centres undefined)	29*	-2%	0%	55*
CCCCOc1ccc(C2C(C(=O)c3cccs3)=C(O)C(=O)N2CCN2CCOCC2)cc1 (centres undefined)	7	-6%	/	-1
O=C(N/N=C/C(Br)=C/c1ccccc1)c1ccccc1F	34*	-26%	-53%	86*
O=C(NCCN1CCCCC1)Nc1ccc(Br)cc1	3	-4%	-4%	22
C(#Cc1ccccc1)Cn1nnc2ccccc21	37*	-13%	-6%	49*
Cc1ccc(/C=N/NC(=O)c2cc(-c3ccncc3)nc3ccccc23)o1	-1	-7%	-6%	-15
CC(=O)Nc1nc(CC(C)C)cc(-c2ccco2)c1C#N	-1	-11%	/	-1
Cc1ccc2nc3c(c(C(=O)OCC(=O)NC4CCS(=O)(=O)C4)c2c1)CCCC3 (centres undefined)	-5	4%	-2%	-4
CCn1c(C)cc(O)cc1=O	-1	4%	1%	15
COc1ccc(C2=NN(CN3C(=O)C(=O)c4ccccc43)C(c3ccc(C)cc3)C2)cc1 (centres undefined)	25*	5%	-13%	78*
COc1ccc(C(=O)/C=C/Nc2ccc([N+](=O)[O-])cc2C)c(OC)c1	2	-2%	-4%	4
COc1cccc(CC(=O)N2CCN(S(=O)(=O)c3ccc(Br)cc3)CC2)c1	/	/	23%	/
Cc1cccc(CN2CCCC(C(=O)N3CCCCC3)C2)c1 (centres undefined)	8	2%	3%	-8
O=C1CN(S(=O)(=O)c2cc(Cl)ccc2Cl)c2ccccc2N1	-2	1%	0%	-8
Cc1cc(N2CCOCC2)nc(SCC(=O)c2ccccc2)n1	51*	-8%	11%	96*
C/C(=N\Nc1ccc(C(=O)O)cc1)c1ccc(S(=O)(=O)NCc2ccco2)cc1	45*	-1%	0%	77*
C#CCSc1nnc(-c2c[nH]c3ccccc23)n1C	18*	-16%	1%	2
Cc1ccc2nc(-c3ccccn3)[nH]c2c1	18*	-38%	-16%	15
O=C(CN1CCN(S(=O)(=O)c2ccc(Cl)cc2)CC1)Nc1ccc(F)cc1F	17*	-21%	-8%	24
O=C(CCl)Oc1ccc2occ(C(=O)c3cccs3)c2c1	39*	-33%	-22%	50
COc1cc(OC)cc(C(=O)NNS(=O)(=O)c2ccc(F)cc2)c1	-2	5%	-2%	-5
SMILES	CHX counter	NS1 function inh	SARS PLP yeast	Shiga toxin inh
Cc1ccc2c(c1)CNc1ccccc1O2	13*	3%	-1%	45
COc1cccc(C(=O)Nc2sc3c(c2C#N)CCN(C(C)=O)C3)c1	25*	/	-2%	47
COc1ccccc1NC(=O)COC(=O)C1CC2C=CC1C2 (centres undefined)	15*	-4%	-4%	25
COc1cc2c(cc1OC)CN(C(=S)NC(=O)c1ccccc1)CC2	1	1%	-1%	-3
COc1cc(C)c(CN2CCC(Oc3ccc(C(=O)N4CCCC4)cc3)CC2)cc1C	1	-4%	7%	-7
CCCNC(=S)N1CCN(C)CC1	0	13%	0%	-8
CC(Oc1cccc(Cl)c1)C(=O)Nc1ccc(S(=O)(=O)N(C)C2CCN(C)CC2)cc1 (centres undefined)	/	/	-5%	/
Cc1[nH]nc2c1C(c1ccc(Cl)cc1)C(C#N)=C(N)O2 (centres undefined)	19*	-6%	1%	-13
CSc1ccccc1NC(=O)C1CC(c2ccccc2Cl)=NO1 (centres undefined)	12	5%	-8%	43
CC(=O)Nc1sc(C)c(C)c1C(=O)OCC(=O)N(C)c1c(N)n(Cc2ccccc2)c(=O)[nH]c1=O	/	/	-4%	/
COc1ccc2nc(N3C(=O)CNC3=S)sc2c1	51*	-59%	-2%	50
Cc1ccc(SCC(=O)OCC(=O)N(C)CC(=O)Nc2ccc(F)cc2)cc1	/	/	2%	/
CC(C)(C)OC(=O)C[C@@H]1C/C=C\C[C@@H](CC(=O)N[C@H](CO)Cc2ccccc2)C(=O)N2CCC[C@H]2COC1=O	/	/	-13%	/
CSc1ncccc1C(=O)Nc1ccc2nc(C)sc2c1	19*	4%	0%	50*
O=C(/C=C/c1c[nH]c2ccccc12)c1c(O)n(CCc2ccccc2)c(=O)[nH]c1=O	21*	-1%	-2%	29
O=C(Nc1ccc2c(c1)OCO2)C1CC(=O)N(c2ccc(F)cc2)C1 (centres undefined)	7	3%	0%	3
COc1ccc(C2c3[nH]c4ccccc4c3CCN2C(=O)c2cc3ncccn3n2)c(F)c1 (centres undefined)	10	2%	-2%	28
Cc1cc(C)n(C(=O)c2cc3c(s2)CCCC3)n1	19	-17%	4%	89*
CCOc1nc(-c2ccc(OC)cc2)ccc1-c1noc(-c2cccnc2)n1	/	-1%	/	/
O=C(Nc1ccc(OC(=O)c2ccccc2)c(-c2nc3ccccc3s2)c1)c1ccccc1	-2	7%	1%	12
Nc1ccccc1SCc1ccccc1	72*	/	1%	89*
O=C(Nc1ccccc1)N1CCCC2CCCCC21 (centres undefined)	45*	16%	-19%	94*
Cc1ccc2cc3c(N)c(C(=O)Nc4c(C)[nH]c(=O)[nH]c4=O)sc3nc2c1	-2	?	19%	-10
Cc1ccc(CSc2nnc(-c3ccccn3)n2C)cc1	24*	-59%	-24%	94*
O=C(Nc1cc(Cl)cc(Cl)c1)c1cnn2cccnc12	1	1%	5%	-28
SMILES	CHX counter	NS1 function inh	SARS PLP yeast	Shiga toxin inh
CC(Cc1cccs1)NC(=O)Nc1ccc(Cl)c(Cl)c1 (centres undefined)	45*	-157%	-46%	59*
CCOC(=O)Cc1csc(NC(=O)Nc2ccc(C)cc2)n1	27*	-10%	-2%	50*
Cc1cc2ccccn2c1C(=O)c1ccc([N+](=O)[O-])o1	34*	/	-4%	23
Cc1ccc(C)c(OCCC(=O)OCc2csc(CC(=O)Nc3ccccc3C)n2)c1	/	/	0%	/
COc1ccc(CCc2nnc(CCC(=O)NCc3ccc4ncccc4c3)o2)cc1	17*	-1%	0%	34
COc1cccc(C(=O)/C=C/c2ccc(SC)cc2)c1	49*	-109%	-20%	80*
N/C(=N\OC(=O)c1ccc2c(c1)OCO2)c1cccc([N+](=O)[O-])c1	31*	-1%	-1%	88
O=C(N/N=C/C(Cl)=C/c1ccccc1)c1ccco1	51*	-46%	-3%	71*
